Screens from PubChem.
A selection: hits, their analogues and other compounds. The true share with any hit is near 3%.
SNCA expr inhib: inhibitors of alpha-synuclein (SNCA) gene expression; 140,000 compounds, 0.17% hits; Potency, µM (highest dose often 57.2 µM), for the others: at the highest dose activity change, negative = inhibition, hits mostly inhibitors; HEK-293 SNCA-luciferase knock-in, luminescence, 24 h;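 also: potency is read from the fitted curve at half-maximal effect; plate controls were DMSO cells for no effect and cell-free wells for full effect; nearly all actives have a fitted effect of over 45% in size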
SNCA viab count: reduces viability of HEK-293 SNCA reporter cells | HEK-293-SNCA-luc viability, GF-AFC fluorescence, 24 h | Potency, µM (top dose mostly 57.1 µM), without a hit: at the top dose activity change, negative = cytotoxicity, usual class: cytotoxic | 150,000 compounds, 0.12% hits | AID 1671193;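 also: potency is read from the fitted curve at half-maximal effect; 0% = DMSO-treated cells and -100% = medium-only wells without cells; nearly all actives have a fitted effect of over 30% in size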
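Cytotoxicity counterscreen: after 24 h compound treatment of genome-edited SNCA-luciferase HEK-293 cells, live-cell protease substrate GF-AFC read by fluorescence after 30 min; activity scaled between DMSO (0%) and medium-only (-100%), curves Hill-fitted.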
KDM5B inh: inhibitors of human KDM5B histone demethylase; KDM5B demethylase, FDH-coupled NADH fluorescence (FDH is formaldehyde dehydrogenase); Potency, µM (series often up to 57.7 µM), actives largely listed as inhibitors; 220,000 compounds, 2.6% hits; also: potency is read from the fitted curve at half-maximal effect; 0% is about no effect; nearly all actives have a fitted effect of over 70% in size
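qHTS format, multiple compound concentrations. Buffer 50 mM HEPES pH 7.5/0.01% Tween-20; 200 nM KDM5BΔAP final; 10 min compound preincubation; substrate-mix levels 12.5 µM peptide, 25 µM α-KG, 0.25 mM NAD⁺; 30 min RT; ΔRFU.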
IP6K1 inh: inhibitors of human IP6K1; Q92551; IP6K1 kinase, ADP-Glo luminescence, 2 h; active compounds read low; activity change, % (series mostly up to about 58 µM); 140,000 compounds, 0.81% hits; AID 1645851; in the data active = activity change below about -25%; also: % is scaled to controls: 0 for no effect and ±100 for the full control effect
Target sequence (Q92551 whole entry, looked up): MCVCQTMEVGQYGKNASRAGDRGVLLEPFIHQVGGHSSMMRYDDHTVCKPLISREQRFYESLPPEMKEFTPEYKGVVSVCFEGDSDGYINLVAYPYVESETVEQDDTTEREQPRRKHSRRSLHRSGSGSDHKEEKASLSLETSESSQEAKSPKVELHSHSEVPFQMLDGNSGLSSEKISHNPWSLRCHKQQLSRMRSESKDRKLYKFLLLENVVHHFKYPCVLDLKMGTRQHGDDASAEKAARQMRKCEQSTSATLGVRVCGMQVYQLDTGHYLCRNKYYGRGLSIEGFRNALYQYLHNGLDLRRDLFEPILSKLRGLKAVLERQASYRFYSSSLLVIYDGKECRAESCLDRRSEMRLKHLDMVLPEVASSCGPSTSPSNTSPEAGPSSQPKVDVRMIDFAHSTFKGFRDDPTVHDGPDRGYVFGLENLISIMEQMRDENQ
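ADP-Glo luminescence measures ADP made by human IP6K1 during a 2 h RT reaction with ATP/IP6 (mix at 1.3 mM/130 uM); top library doses 57.5 and 19.1 uM final.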
IP6K1 conf: confirmation of human IP6K1 inhibitors. 1,200 compounds, 13% hits. Potency, µM (series often up to 49 µM), for inactives: at the highest dose activity change, negative = inhibition, actives largely listed as inhibitors. recombinant IP6K1 kinase, ADP-Glo luminescence, 2 h. AID 1645852. shares compounds with IP6K1 inh; also: potency is read from the fitted curve at half-maximal effect; % is scaled to controls: 0 for no effect and ±100 for the full control effect; nearly all actives have a fitted effect of over 65% in size
Numbers without * were called inactive; [ ] = another dose, or the depositor's remark. Unless noted, calls follow the shape of the dose curve; as a rule, active = well fitted curve in the direction sought with a large enough effect; inconclusive = small, poorly fitted or top-dose-only effect, or another doubt; inactive = no such curve, though single readings can be large; an effect the other way counts as inactive or inconclusive.

Screening Cc1ccc2c(n1)sc1c(=O)n(-c3cccc(C(F)(F)F)c3)nnc12 returned SNCA expr inhib 21.1%, SNCA viab count -3.8%, KDM5B inh inconclusive, IP6K1 inh -27.5* and IP6K1 conf -17.1%.
Screening Cn1c(CCC(=O)N2CCCOCC2)nc2cc(S(=O)(=O)N3CCCC3)ccc21 returned SNCA expr inhib 9.7%, SNCA viab count 5.4%, KDM5B inh inactive, IP6K1 inh -30.5* and IP6K1 conf -9.4%.
O=C(NCc1ccccn1)c1ccc(F)cc1 was read as KDM5B inh inactive.
For Cc1nnc(-c2cc(-c3cccc(F)c3)ccn2)n1Cc1ccccc1 the results were SNCA expr inhib 24.6%[87.6 µM], SNCA viab count -15.7%[87.6 µM], KDM5B inh inactive and IP6K1 inh -1.1.
O=C(COC(=O)c1ccc(N2CCCC2=O)cc1)c1ccc2c(c1)CCCC2 was read as KDM5B inh inactive.
Screening Cc1ccc(-c2noc(-c3ccc(N4CCCCC4)c([N+](=O)[O-])c3)n2)cc1 returned SNCA expr inhib -4.2%, SNCA viab count -5.8%, KDM5B inh inactive and IP6K1 inh -4.4.
Cc1ccoc1C(=O)N1C[C@@H](CO)[C@H](c2ccccn2)C1 was read as SNCA expr inhib 21.3%, SNCA viab count -7.8%, KDM5B inh inactive, IP6K1 inh -40.3* and IP6K1 conf 11.3%.
Screening COc1ccc(F)cc1-c1ccc(CN2CCC(NC(=O)Nc3ccc(Cl)cc3)C2)cc1 (stereo not given) returned IP6K1 inh 25.1.
Screening CC(C)CCNC(=O)c1cccnc1N1CC2CC(C1)[C@H]1CCCC(=O)N1C2 (stereo not given in full) returned SNCA expr inhib 45.6%, SNCA viab count -3.5%, KDM5B inh inconclusive and IP6K1 inh 22.1.
For CCOc1ccc(CN(CCc2ccc3c(c2)OCO3)Cc2cc(OC)c(OC)cc2OC)cc1 the results were SNCA expr inhib -4.3%, SNCA viab count -4.9%, KDM5B inh inconclusive, IP6K1 inh -29.5* and IP6K1 conf 50.8%.
For O=C(Nc1ccccc1)c1cnc2c(c1)N([S+](=O)([O-])c1cccnc1)CCC2 the results were SNCA expr inhib 4.2%[87.6 µM], SNCA viab count -0.7%[87.6 µM], KDM5B inh inactive and IP6K1 inh 18.1.
Screening O=C(CCc1ccc(O)cc1)c1c(O)cc(O)cc1O returned SNCA expr inhib -7.0%, SNCA viab count -0.8% and IP6K1 conf 5.17µM*.
COc1cc(F)ccc1-c1cc(C(=O)NCc2c(C)cc(C)[nH]c2=O)c2c(c1)N(C(C)C)CCO2 was read as SNCA expr inhib -29.8%, SNCA viab count -15.7%, KDM5B inh 31.6µM*, IP6K1 inh -27.0* and IP6K1 conf -4.9%.
Screening Cc1ccccc1C(=O)N1CCC(N2C(=O)c3c(c(C)nn3-c3ccccc3)C2C)C1 (stereo not given) returned IP6K1 inh -7.6.
`O=C(Cc1c[nH]c2ncc(-c3ccc(Cl)cc3)cc12)NCc1cccnc1` gave SNCA expr inhib 17.3%[87.6 µM], SNCA viab count 4.3%[87.6 µM], KDM5B inh inconclusive, IP6K1 inh -25.4* and IP6K1 conf -25.3%.
CCCOc1c(Cl)cc(C(=O)NCC2CCCO2)cc1OCC (stereo not given) was read as KDM5B inh inactive.
For O=C(NC1CC1)c1nc(-c2cc(Cl)cc(Cl)c2)c2ccccn12 the results were SNCA expr inhib 10.6%[87.6 µM], SNCA viab count 6.9%[87.6 µM], KDM5B inh inconclusive and IP6K1 inh -6.3.
Screening COCC1CCN(c2ccc(-c3nc(CCCc4ccccc4)no3)cn2)C1 (stereo not given) returned SNCA expr inhib 92.4%, SNCA viab count -4.5%, KDM5B inh 35.5µM*, IP6K1 inh -32.6* and IP6K1 conf -12.4%.
`C/C(=N\NC(=O)c1cccc(Br)c1)C(C)C` gave KDM5B inh inactive.
Screening CC(=O)N1C[C@@H]2CCCN3CCC[C@@H]([C@H]23)[C@H]1CCCC(=O)N1CCN(c2ccc(F)cc2)CC1 returned SNCA expr inhib 10.5%, SNCA viab count 0.0%, KDM5B inh inactive and IP6K1 inh 3.4.
`COc1cccc(-c2cc3c(=O)n(CCNC(=O)c4ccccc4F)ccn3n2)c1` gave SNCA expr inhib 39.1%, SNCA viab count -1.6%, KDM5B inh inconclusive and IP6K1 inh -7.1.
`Cc1cc(SCc2ccccc2F)nc2ccccc12` gave KDM5B inh inactive.
Screening Cn1c(SCC(=O)Nc2ccccc2)nnc1-c1ccccc1 returned SNCA expr inhib 46.5%, SNCA viab count -7.5%, KDM5B inh inactive, IP6K1 inh -34.3* and IP6K1 conf -5.5%.
Screening CN(Cc1ccc2nsnc2c1)Cc1cc2n(n1)CCCNC2 returned SNCA expr inhib 3.9%, SNCA viab count 0.2%, KDM5B inh inconclusive, IP6K1 inh -25.0* and IP6K1 conf -7.3%.
`Cc1nc(-c2cccc(NC(=O)c3ccc4[nH]c(C)c(C)c4c3)c2)cs1` gave KDM5B inh inactive.
`C[S+](=O)([O-])NCc1nnc2n1C(C(=O)NCc1ccccc1F)CC2` (stereo not given) gave SNCA expr inhib 1.1%, SNCA viab count 11.9%, IP6K1 inh -28.2* and IP6K1 conf -1.7%.
CCCc1nnc(C[C@@H]2C[C@@H](C(C)C)[C@H](CNc3cccnc3)C=C2C)o1 was read as SNCA expr inhib 5.1%[87.6 µM], SNCA viab count 1.8%[87.6 µM], KDM5B inh 10µM*, IP6K1 inh -25.5* and IP6K1 conf -5.0%.
Screening COc1cccc(-c2cc(C(=O)Nc3ccccc3F)c3cnn(C)c3n2)c1 returned IP6K1 inh -3.0.
Screening Cn1cc(-c2cnc3[nH]cc(CC(=O)Nc4ccccc4Cl)c3c2)cn1 returned SNCA expr inhib 43.8%[87.6 µM], SNCA viab count 5.6%[87.6 µM], KDM5B inh 31.6µM*, IP6K1 inh -26.0* and IP6K1 conf inconclusive.
`Cc1cccc(Oc2nc3c(c(=O)n(C)c(=O)n3C)n2C)c1` gave SNCA expr inhib 10.9%, SNCA viab count 7.8%, KDM5B inh inactive[11.5 µM], IP6K1 inh -27.3* and IP6K1 conf -17.9%.
For Cn1nc(C(=O)N2CCCCCC2)c2c1-c1ccsc1CC2 the results were KDM5B inh inactive.
For NCC(=O)Nc1ccc(-n2nc(C(F)(F)F)cc2-c2ccc3c(ccc4ccccc43)c2)cc1 the results were SNCA expr inhib 34.3%, SNCA viab count inconclusive, IP6K1 inh -34.9* and IP6K1 conf inconclusive.
COc1ccc(-c2cc3nc4c(c(=O)n3[nH]2)CN(C(=O)CCCc2c[nH]c3ccccc23)CC4)cc1 was read as SNCA expr inhib inconclusive, SNCA viab count -7.4%, KDM5B inh inconclusive and IP6K1 inh 20.8.
Screening Cn1ccnc1CN1C[C@@H]2C[C@H]1C(=O)N(CC1CC1)c1ccccc1O2 returned SNCA expr inhib inconclusive, SNCA viab count -2.7%[87.6 µM], KDM5B inh inactive and IP6K1 inh 16.7.
`CNC(=O)c1cc(C2CC2)nc2c1c(C1CCCN(C(=O)Cc3cccc(Cl)c3)C1)nn2C` (stereo not given) gave IP6K1 inh -4.5.
`CCOC(=O)c1nc2ccccc2c(-c2ccccc2)c1C` gave KDM5B inh inactive.
For Cc1noc(C)c1[S+](=O)([O-])N1CCCN(c2ccc3nnc(-c4ccccc4)n3n2)CC1 the results were IP6K1 inh -8.6.
